Experimental data: PubChem BioAssay AID1159580 (chemical genetic matrix, 2015)
Where “and” joins values, the source holds several entries; their conditions need not be identical. Identical values can stand only once. About 2,000 (36%) of roughly 5,500 compounds were called active. Not shown: some 18% with an inconclusive outcome. Cut-off read from the data, not from the text of the source: active = normalized growth mostly below about 0.91 (no sharp cut-off); inconclusive = no clear call, values can overlap the other calls; inactive = mostly above about 0.92. Some of the results follow.

Assay: chemical genetic growth profiling, strain panel (AID 1159580);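 note: tested at 20 µM; growth read once vehicle control cultures reached saturation at 30 °C; 1 = growth at the plate median or of vehicle wells; lower values mean less growth of the strain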
Settings: S. cerevisiae deletion strains, growth OD

Measured: normalized growth

CC(CCc1ccccc1)NC(C)C(O)c1ccc(O)cc1 (stereo not given)
inactive: locus YAL021C, strain ccr4, stronger effect = lower value 0.992 | locus YAL026C, strain drs2, stronger effect = lower value 0.995 | locus YAL030W, strain snc1, stronger effect = lower value 0.999 | locus YAL040C, strain CLN3, stronger effect = lower value 1.01 | locus YBL061C, strain skt5, stronger effect = lower value 0.997 | locus YBR009C, strain hhf1, stronger effect = lower value 1 | locus YBR021W, strain FUR4, stronger effect = lower value 0.997 | locus YBR023C, strain chs3, stronger effect = lower value 1.01 | locus YBR171W, strain sec66, stronger effect = lower value 1.01 | locus YBR229C, strain ROT2, stronger effect = lower value 0.955 | locus YBR231C, strain swc5, stronger effect = lower value 1 | locus YBR279W, strain paf1, stronger effect = lower value 0.995 | locus YCL011C, strain gbp2, stronger effect = lower value 1.01 | locus YCL016C, strain dcc1, stronger effect = lower value 1.01 | locus YCL029C, strain bik1, stronger effect = lower value 0.981 | locus YCL061C, strain MRC1 (second series), stronger effect = lower value 1 | locus YCL061C, strain MRC1, stronger effect = lower value 0.998 | locus YCL069W, strain vba3, stronger effect = lower value 0.998 | locus YCR088W, strain abp1, stronger effect = lower value 1.01 | locus YDL005C, strain med2, stronger effect = lower value 0.999 | locus YDL035C, strain GPR1, stronger effect = lower value 0.977 | locus YDL040C, strain nat1, stronger effect = lower value 1 | locus YDL074C, strain BRE1, stronger effect = lower value 0.953 | locus YDL101C, strain DUN1, stronger effect = lower value 0.978 | locus YDL134C, strain PPH21, stronger effect = lower value 1 | locus YDL185W, strain tfp1, stronger effect = lower value 0.984 | locus YDL192W, strain arf1, stronger effect = lower value 0.992 | locus YDR001C, strain nth1, stronger effect = lower value 0.999 | locus YDR069C, strain doa4, stronger effect = lower value 0.977 | locus YDR101C, strain arx1, stronger effect = lower value 0.998 | locus YDR137W, strain rgp1, stronger effect = lower value 0.989 | locus YDR150W, strain NUM1, stronger effect = lower value 0.984 | locus YDR159W, strain sac3, stronger effect = lower value 0.99 | locus YDR162C, strain NBP2, stronger effect = lower value 0.991 | locus YDR195W, strain ref2 1 | locus YDR297W, strain sur2, stronger effect = lower value 0.993 | locus YDR318W, strain mcm21, stronger effect = lower value 1 | locus YDR334W, strain swr1, stronger effect = lower value 1.01 | locus YDR335W, strain msn5, stronger effect = lower value 0.995 | locus YDR363W, strain ESC2, stronger effect = lower value 0.998 | locus YDR388W, stronger effect = lower value 0.993 | locus YDR392W, strain spt3, stronger effect = lower value 0.963 | locus YDR502C, strain sam2, stronger effect = lower value 1 | locus YEL003W, strain gim4, stronger effect = lower value 0.979 | locus YEL037C, strain rad23, stronger effect = lower value 1 | locus YEL061C, strain CIN8 (second series), stronger effect = lower value 1 | locus YEL061C, strain CIN8, stronger effect = lower value 0.987 | locus YER002W, strain NOP16, stronger effect = lower value 1 | locus YER015W, strain faa2, stronger effect = lower value 0.998 | locus YER016W, strain bim1, stronger effect = lower value 0.999 | locus YER110C, stronger effect = lower value 0.962 | locus YER111C, strain swi4, stronger effect = lower value 0.999 | locus YER155C, strain BEM2 (second series), stronger effect = lower value 1 | locus YER155C, strain BEM2, stronger effect = lower value 0.993 | locus YER167W, strain BCK2, stronger effect = lower value 0.99 | locus YFR010W, strain ubp6, stronger effect = lower value 1 | locus YGL078C, strain dbp3, stronger effect = lower value 0.993 | locus YGL086W, strain mad1, stronger effect = lower value 0.975 | locus YGL167C, strain pmr1, stronger effect = lower value 1 | locus YGL173C, strain kem1, stronger effect = lower value 1.01 | locus YGL227W, strain vid30, stronger effect = lower value 1 | locus YGL240W, strain doc1, stronger effect = lower value 0.993 | locus YGL248W, strain PDE1, stronger effect = lower value 0.97 | locus YGL253W, strain hxk2, stronger effect = lower value 0.997 | locus YGR078C, strain PAC10, stronger effect = lower value 0.981 | locus YGR135W, strain pre9, stronger effect = lower value 0.989 | locus YGR229C, strain SMI1, stronger effect = lower value 0.989 | locus YGR252W, strain gcn5, stronger effect = lower value 0.974 | locus YHR013C, strain ard1, stronger effect = lower value 0.991 | locus YHR027C, strain rpn1, stronger effect = lower value 1.02 | locus YHR030C, strain SLT2, stronger effect = lower value 0.995 and 0.972 | locus YHR079C, strain IRE1 (second series), stronger effect = lower value 1 | locus YHR079C, strain IRE1, stronger effect = lower value 0.959 | locus YHR094C, strain hxt1, stronger effect = lower value 1 | locus YHR129C, strain ARP1, stronger effect = lower value 0.987 | locus YHR142W, strain chs7, stronger effect = lower value 1.01 | locus YHR200W, strain rpn10, stronger effect = lower value 0.997 | locus YIL066C, strain RNR3, stronger effect = lower value 0.988 | locus YIL073C, strain SPO22, stronger effect = lower value 0.979 | locus YIL125W, strain kgd1, stronger effect = lower value 0.989 | locus YIR030C, strain dcg1, stronger effect = lower value 0.983 | locus YJL092W, strain hpr5, stronger effect = lower value 1.01 | locus YJL095W, strain BCK1 (second series), stronger effect = lower value 1.02 | locus YJL095W, strain BCK1, stronger effect = lower value 0.981 and 0.985 | locus YJL115W, strain asf1, stronger effect = lower value 1.01 | locus YJL129C, strain trk1, stronger effect = lower value 0.98 | locus YJL134W, strain LCB3, stronger effect = lower value 0.993 | locus YJL154C, strain vps35, stronger effect = lower value 0.996 | locus YJL164C, strain tpk1, stronger effect = lower value 0.992 | locus YJL166W, strain qcr8, stronger effect = lower value 1 | locus YJL168C, strain set2, stronger effect = lower value 0.991 | locus YJL187C, strain SWE1 (second series), stronger effect = lower value 0.982 | locus YJL187C, strain SWE1, stronger effect = lower value 1 | locus YJR043C, strain POL32, stronger effect = lower value 1 | locus YJR066W, strain TOR1, stronger effect = lower value 0.925
